Screening data deposited in PubChem by National Center for Advancing Translational Sciences (NCATS).
Vaccinia Venus – inhibitors of vaccinia virus (Venus reporter). Vaccinia virus Venus reporter expression, fluorescence. Potency, µM (series often up to 36.5 µM), actives largely listed as inhibitors. hit rate 0.46% among 330,000; calls by dose curve; tested in A549 cells; note: nearly all actives have a fitted effect of over 30% in size
Lassa entry inh – Lassa virus entry inhibition | hit rate 1.2% among 300,000 | Potency, µM (top dose mostly 37.9 µM), most hits filed as inhibitors | Lassa virus pseudotype entry inhibition, cell reporter; calls by dose curve; tested in HEK293 cells; note: nearly all actives have a fitted effect of over 50% in size
Marburg entry inh – blocks Marburg virus binding to or entry into cells; Potency, µM (titrated, usually from 37.8 µM), usual class: inhibitors; AID 540276; hit rate 1.8% among 300,000; Marburg virus pseudotyped entry inhibition, cell reporter; calls by dose curve; tested in HEK293 cells
Vaccinia mCherry – vaccinia inhibition (mCherry reporter) | Vaccinia virus mCherry reporter infection, fluorescence | Potency, µM (titrated, usually from 36.5 µM), actives largely listed as inhibitors | hit rate 0.63% among 310,000 | AID 720579; calls by dose curve; tested in A549 cells; note: nearly all actives have a fitted effect of over 35% in size
HCMV inh – blocks human cytomegalovirus replication; hit rate 4.5% among 410,000; HFF cells, HCMV-luciferase reporter, 72 h; active compounds read low; AID 1259415; activity change, negative = inhibition, % at 57.5 µM; in the data active = activity change below about -60%; inconclusive = no clear call, values can overlap the other calls; inactive = above about -39%
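Cell-based, HFFs, 1000 cells/well, 16 h 37C; cpds in DMSO + HCMV-luc, MOI 1 PFU/cell; 72 h 37C; OneGlo luminescence after 5 min RT; norm. to buffer vs Salinomycin 10uM.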
FMDV inh – blocks foot and mouth disease virus; hit rate 1.2% among 410,000; AID 1159524; FMDV antiviral cell-based qHTS; Potency, µM (top dose mostly 57.9 µM), hits mostly inhibitors; calls by dose curve; tested in HEK293T cells; note: read-out not given here; nearly all actives have a fitted effect of over 45% in size
Hits are given with their value; [ ] = another dose, or the depositor's remark. Hits are enriched below; roughly 6.5% of the tested compounds scored in any of these assays.

`COc1ccc(S(=O)(=O)Nc2ccc3oc(C)c(C(=O)O)c3c2)cc1` gave Vaccinia Venus inactive, Marburg entry inh inactive, Vaccinia mCherry inactive, HCMV inh inactive and FMDV inh inactive.
For CC1(C)S[C@@H]2[C@H](NC(=O)COc3ccccc3)C(=O)N2[C@@H]1C(=O)OCc1cccc2cccnc12 the results were Vaccinia Venus inactive and Vaccinia mCherry inactive.
For Cc1ccc(-c2[nH]ncc2CNCc2ccc(CN(C)C)cc2)cc1 the results were Vaccinia Venus inactive and Vaccinia mCherry inactive.
O=C(CN(Cc1ccccc1)C(=O)CCl)c1cccc(Br)c1 was read as Vaccinia Venus inactive, Vaccinia mCherry inactive, HCMV inh -99 and FMDV inh inconclusive.
For COc1ccc(NC(=O)c2cc(CC(C)C)nc3ccccc23)cc1 the results were HCMV inh -77 and FMDV inh inactive.
`COc1ccc(CCNc2nc3ccccc3c3nc(-c4cccc(C)c4)nn23)cc1OC` gave Vaccinia Venus inactive, Marburg entry inh inactive, Vaccinia mCherry inactive, HCMV inh inactive and FMDV inh inactive.
Screening Cc1ccccc1Nc1c(-c2ccc(N3CCOCC3)cc2)nc2ccc(Br)cn12 returned Vaccinia Venus inactive, Lassa entry inh inactive, Marburg entry inh inactive, Vaccinia mCherry inactive, HCMV inh inactive and FMDV inh inactive.
For Cn1c(SCc2cccc(C#N)c2)nc2ccccc2c1=O the results were Vaccinia Venus inactive, Lassa entry inh inconclusive, Marburg entry inh inactive, Vaccinia mCherry inactive, HCMV inh -64 and FMDV inh inconclusive.
`Cc1ccc(C)c(NC(=O)c2cc(S(=O)(=O)NCCC3=CCCCC3)ccc2F)c1` gave Vaccinia Venus inconclusive, Lassa entry inh inactive, Vaccinia mCherry inactive, HCMV inh inactive and FMDV inh inactive.
Screening Cc1ccc(Cl)cc1NC(=O)C(NS(=O)(=O)c1cccs1)c1ccccc1 (stereo not given) returned Vaccinia Venus inactive, Lassa entry inh inconclusive, Marburg entry inh inconclusive, Vaccinia mCherry inactive, HCMV inh -70 and FMDV inh inconclusive.
O=c1cc(-c2ccncc2)oc2c1ccc1ccccc12 was read as Vaccinia Venus inactive, Lassa entry inh inactive, Marburg entry inh inconclusive, Vaccinia mCherry inactive, HCMV inh -79 and FMDV inh inactive.
CCCNc1nc(N)nc(-c2cc(Cl)ccc2OC)n1 was read as Vaccinia Venus inactive, Lassa entry inh inactive, Marburg entry inh inactive, HCMV inh inactive and FMDV inh inactive.
Cc1nsc(Nc2ccc([N+](=O)[O-])cc2)c1C#N was read as Vaccinia Venus inactive, Lassa entry inh inconclusive, Marburg entry inh inconclusive, Vaccinia mCherry inactive, HCMV inh -64.1 and FMDV inh inactive.
Screening CN(c1ncnc(N)c1[N+](=O)[O-])C1CCCCC1 returned HCMV inh -94.0 and FMDV inh inactive.
For O=C(COc1ccc(Cl)cc1)Nc1ncc([N+](=O)[O-])s1 the results were Vaccinia Venus 10µM, Lassa entry inh inconclusive, Marburg entry inh inconclusive, Vaccinia mCherry 11µM, HCMV inh -61 and FMDV inh inactive.
Screening O=C(Nc1nccs1)[C@@H]1CC=C[C@@H]2CCN(C3CCCCC3)C(=O)[C@@H]21 returned Vaccinia Venus inactive and Vaccinia mCherry inactive.
Screening COc1ccc(Cl)cc1NC(=O)c1ncn(-c2ccccc2)n1 returned Vaccinia Venus inactive, Lassa entry inh inactive, Marburg entry inh inactive, Vaccinia mCherry inactive, HCMV inh inactive and FMDV inh inactive.
`NC(=O)c1ccc(-c2nc(-c3ccc4c(c3)OCO4)c(-c3ccccn3)[nH]2)cc1` gave Lassa entry inh 6.3µM and FMDV inh inactive.
CC(NC(=S)Nc1ccc(F)cc1)c1ccccc1 (stereo not given) was read as Vaccinia Venus inactive, Lassa entry inh inactive, Marburg entry inh inactive, Vaccinia mCherry inactive, HCMV inh inconclusive and FMDV inh inactive.
For CCN1CCN(C(=S)Nc2ccc3nc(N4CCN(C)CC4)cc(C)c3c2)CC1 the results were Vaccinia Venus inactive, Lassa entry inh 10µM, Marburg entry inh inconclusive, Vaccinia mCherry inactive, HCMV inh inconclusive and FMDV inh inactive.
Screening COc1ccc(N2CCN(C(=O)c3cccnc3SCc3cccc(Br)c3)CC2)cc1 returned Vaccinia Venus inactive, Lassa entry inh 13µM, Marburg entry inh inconclusive, Vaccinia mCherry inactive, HCMV inh inactive and FMDV inh inconclusive.
Screening Cc1ccc(N(C)C(=O)CN2C(=O)CCc3cc(S(=O)(=O)N4CCOCC4)ccc32)cc1 returned Vaccinia Venus inactive, Lassa entry inh inactive, Vaccinia mCherry inactive, HCMV inh inactive and FMDV inh inactive.
Screening O=c1ccc2[n+]([O-])c3ccc(O)cc3oc-2c1 returned HCMV inh -61.0 and FMDV inh inactive.
`Cc1cc(=O)[nH]c2nnc(SCC(N)=O)n12` gave Vaccinia Venus inactive, Lassa entry inh inconclusive, Vaccinia mCherry inactive, HCMV inh inactive and FMDV inh inactive.
Screening CCCc1ccc(S(=O)(=O)N2CCC(Oc3ccc(-n4cnnn4)cc3)CC2)cc1 returned Vaccinia Venus inactive, Lassa entry inh inconclusive, Marburg entry inh inactive, Vaccinia mCherry inactive, HCMV inh inactive and FMDV inh inactive.
COCCNc1cc(N2CCN(C3CCCCC3)CC2)c2noc3c2c1C(=O)c1ccccc1-3 was read as Vaccinia Venus inactive, Lassa entry inh inactive, Marburg entry inh inactive, Vaccinia mCherry inactive, HCMV inh inactive and FMDV inh inactive.
O=C(CCS(=O)(=O)c1nc(-c2ccc3c(c2)OCO3)cc(C(F)(F)F)n1)Nc1ccccc1F was read as Vaccinia Venus inactive, Lassa entry inh inconclusive, Marburg entry inh inactive, Vaccinia mCherry inactive, HCMV inh inactive and FMDV inh inconclusive.
`CC(C)C[C@H](NC(=O)c1nc[nH]c1C(=O)N[C@@H](CC(C)C)C(=O)OC(C)(C)C)C(=O)OC(C)(C)C` gave Vaccinia Venus 10µM, Vaccinia mCherry inconclusive, HCMV inh inactive and FMDV inh 40µM.
C=CCNc1ccc2c(c1)OC[C@H](Cc1ccccc1)NS2(=O)=O was read as HCMV inh inactive.
For O=C(c1cc(COc2cccc(C(F)(F)F)c2)on1)N1CCC(c2ccncc2)CC1 the results were FMDV inh inactive.
O=C(c1ccco1)N1CCN(c2ncnc3c2nnn3Cc2ccccc2Cl)CC1 was read as Vaccinia Venus inactive, Lassa entry inh inactive, Marburg entry inh inactive, Vaccinia mCherry inactive, HCMV inh inactive and FMDV inh inconclusive.
Screening COc1ccccc1CNc1ncnc2ccc(-c3cccc(C#N)c3)cc12 returned FMDV inh inactive.
Screening C=C(c1ccccc1)[C@@H](C#N)C1CCCC1 returned HCMV inh inactive.
